# An excerpt weighted towards active compounds, which were near 1.4% of everything screened.
# VACV mCherry inh = inhibitors of vaccinia virus infection (mCherry reporter signal). Vaccinia virus mCherry reporter infection, fluorescence. Potency, µM (series often up to 36.5 µM), for the others: top-dose activity change, negative = inhibition, usual class: inhibitors. 0.63% of 310,000 active. AID 720579; calls by dose curve; tested in A549 cells; further: on the % scale 0 is the no-effect control and ±100 the full control effect; nearly all actives have a fitted effect of over 35% in size
# AmpC inh no detg = blocks E. coli AmpC beta-lactamase in detergent-free assay; P00811; AmpC nitrocefin hydrolysis, absorbance 480 nm, 0.0001% Triton; Potency, µM (titrated, usually from 57.1 µM), for the others: at the highest dose activity change, negative = inhibition, usual class: inhibitors; 0.52% of 330,000 active; AID 485341;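 further: plate controls were no compound for no effect and no enzyme for full effect; nearly all actives have a fitted effect of over 20% in size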
# Target sequence (P00811 whole entry, looked up): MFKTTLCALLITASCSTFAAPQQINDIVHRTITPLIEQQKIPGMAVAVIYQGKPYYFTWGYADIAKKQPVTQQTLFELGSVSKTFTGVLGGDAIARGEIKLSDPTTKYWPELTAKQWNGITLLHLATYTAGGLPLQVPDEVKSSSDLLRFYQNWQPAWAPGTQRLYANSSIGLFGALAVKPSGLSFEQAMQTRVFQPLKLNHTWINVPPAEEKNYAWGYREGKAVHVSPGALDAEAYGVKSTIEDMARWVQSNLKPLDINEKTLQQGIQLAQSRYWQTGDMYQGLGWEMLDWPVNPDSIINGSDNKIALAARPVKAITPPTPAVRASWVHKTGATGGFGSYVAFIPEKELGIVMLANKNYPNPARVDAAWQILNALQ
#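 20 mM phosphate pH 7.0 + 0.01% (detergent screen) or 0.0001% Triton X-100; 5.3 nM AmpC reagent; cpd preinc 15 min RT; nitrocefin (800 uM stock) to start; A480 q20 s × 4 min; Activity was normalised to no-enzyme and no-compound control wells.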
# SARS PLpro yeast = SARS-CoV PLP inhibition in yeast; S. cerevisiae expressing SARS-CoV PLpro, growth rescue; Potency, µM (doses to about 32.9 µM), inactives show at the top dose activity, positive = growth rescue, usual class: activators; 0.19% of 330,000 active; AID 485353; calls by dose curve; further: 0% is about no effect; nearly all actives have a fitted effect of over 55% in size
# AMA1-RON2 inh = AMA1-RON2 (P. falciparum) interaction inhibition; AlphaScreen AMA1-biotinylated RON2 peptide binding; Potency, µM (highest dose often 58.2 µM), without a hit: at the top dose activity change, negative = inhibition, hits mostly inhibitors; AID 720542; 0.2% of 360,000 active;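 further: 0% = vehicle wells and -100% = peptide control; nearly all actives have a fitted effect of over 45% in size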
#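 AMA1 (3D7) with his tag at 25 nM final met compounds first, then biotinylated RON2 peptide at 25 nM; detection used donor plus acceptor beads, 10 µg/mL apiece, read by AlphaScreen after 30 min at room temperature.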
# AmpC detergent = blocks E. coli AmpC beta-lactamase in detergent assay; AmpC hydrolysis of nitrocefin, absorbance 480 nm, 0.01% Triton; P00811; AID 485294; Potency, µM (titrated, usually from 114 µM), without a hit: at the highest dose activity change, negative = inhibition, hits mostly inhibitors; 0.041% of 370,000 active;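 further: 0% = no-compound wells and -100% = no-enzyme wells; nearly all actives have a fitted effect of over 25% in size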
#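 AmpC (5.3 nM in the dispensed reagent) in 20 mM phosphate pH 7.0 with 0.01% (detergent screen) or 0.0001% Triton X-100 was preincubated with compounds for 15 min at room temperature. Nitrocefin was then added from an 800 uM solution, and hydrolysis was followed at 480 nm.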
# Vaccinia Venus = vaccinia inhibition (Venus reporter). Vaccinia virus Venus reporter expression, fluorescence. Potency, µM (top dose mostly 36.5 µM), for inactives: top-dose activity change, negative = inhibition, hits mostly inhibitors. 0.46% of 330,000 active; calls by dose curve; tested in A549 cells; further: on the % scale 0 is the no-effect control and ±100 the full control effect; nearly all actives have a fitted effect of over 30% in size
# Starred values were filed as active, the others as inactive; i = inactive; ? = inconclusive; / = no result given; [ ] = dose if it differs, or a comment. Unless noted, the call rests on the fitted dose curve; in most records, active means well fitted curve in the direction sought with a large enough effect; inconclusive means small, poorly fitted or top-dose-only effect, or another doubt; inactive means no such curve, though single readings can be large; an effect the other way counts as inactive or inconclusive. Potency means the concentration at half of the fitted maximal effect.
SMILES,VACV mCherry inh,AmpC inh no detg,SARS PLpro yeast,AMA1-RON2 inh,AmpC detergent,Vaccinia Venus
Cc1ccc(NC(=O)c2cc(S(=O)(=O)N3CCCCC3)c[nH]2)cc1C,i,7.1µM*,7%,0%,?,-6%
COc1ccc(CNC(=O)CCc2c(C)nc3nc(CNC(=O)OC(C)(C)C)nn3c2C)cc1,2%,/,/,/,3%,1%
Cc1c(C(=O)NCCCN2CCCC2=O)cnn1-c1ncc2c(n1)-c1ccccc1CC2,?,/,/,/,/,-25%
CCc1nnc(NC(=O)Cn2c(=O)oc3ccccc32)s1,/,-16%,-6%,-1%,-11%,-9%
CN(CC1COc2ccccc2O1)c1nc(-c2cccnc2)nc2ccccc12 (stereo not drawn),?,31%,-11%,11%,?,-15%
Cc1ccc2nc(CNC(=O)c3cc(NC(=O)c4ccccc4)cc4ncn(C5CCCC5)c34)cn2c1,i,/,/,/,/,-15%
CC(=O)CC[N+](C)(C)C,-8%,/,/,6%,/,-9%
CCOC(=O)C1=C(C)N(C[C@@H]2CC[C@@H](Cc3ccc(-c4ccccc4)cc3)O2)C(=O)NC1c1ccc(SCc2ccco2)c([N+](=O)[O-])c1 (stereo partly drawn),i,7.9µM*,18%,-18%,/,-23%
CSc1ncccc1C(=O)NCc1ccc(C)cc1,?,-4%,9%,-3%,9%,10µM*
Cc1c(C(=O)N(C)Cc2nccs2)sc2ncnc(NCC3CCCO3)c12 (stereo not drawn),-9%,/,/,/,/,-7%
O=C(Nc1ccc(S(=O)(=O)N2CCCC2)cc1)c1cccc(OC(F)F)c1,-22%,32µM*,?,-13%,-18%,-21%
O=c1c2ccccc2nc(COc2ccccc2)n1/N=C/c1ccc(O)c(O)c1,/,3.5µM*,-1%,35%,9%,/
CCN(CCCNC(=O)c1cc2c(=O)[nH]c3ccc(C)cc3c2s1)Cc1ccccc1,?,/,/,/,7%,?
O=[N+]([O-])c1ccc(Cl)c(/C=N/NC(=S)Nc2ccccc2)c1,/,3%,1%,39%,?,/
COc1cc2ccccc2cc1C(=O)OCC(=O)Nc1ccc(Br)cc1,-12%,/,/,/,/,-8%
CCN1CCN(C(c2cccs2)C(C)NC(=O)NC2CCCCC2)CC1 (stereo not drawn),-22%,45µM*,6%,-8%,?,5%
COc1ccccc1N1CCN(C(=O)c2ccc3nc(-c4ccco4)c(-c4ccco4)nc3c2)CC1,11µM*,175%,15%,-28%,2%,?
COc1ccccc1CNC(=O)CCC1N=C2c3ccccc3N=C(SCc3cccc(Cl)c3)N2C1=O (stereo not drawn),4µM*,/,/,/,7%,?
CCCN1CNc2c(c(=O)[nH]c(=S)n2CCc2ccc(C)cc2C)C1,i,/,/,/,/,-12%
Cc1c(C(=O)NCCSCc2ccccc2Cl)cccc1[N+](=O)[O-],/,0.25µM*,-6%,-16%,-2%,/
CC(=O)NN1C(=O)/C(=C/c2ccc(Br)o2)SC1=S,179%,-17%,24%,32µM*,-14%,62%
Cc1ccc(F)cc1CNC(=O)c1sc2ncnc(NCC3CCCO3)c2c1C (stereo not drawn),i,/,/,/,/,-18%
C#Cc1cccc(C(=O)NCc2nc(-c3ccccc3NC(=O)C3CCCO3)oc2C)c1 (stereo not drawn),-7%,/,/,/,/,1%
C/C(=N\NC(=O)c1cc2ccccc2cc1O)c1cc2ccccc2o1,-24%,16µM*,0%,143%,4%,-14%
O=C(O)CSc1nnc(-c2ccc3c(c2)OCO3)o1,i,-16%,-4%,8%,0%,-9%
SMILES,VACV mCherry inh,AmpC inh no detg,SARS PLpro yeast,AMA1-RON2 inh,AmpC detergent,Vaccinia Venus
COc1ccc(NC(=O)NC(C)c2ccc3c(c2)OCO3)cc1OC (stereo not drawn),-8%,-33%,0%,1%,?,-11%
COCCN1CCN(C(=O)c2cnn(-c3nccc(-c4cc5ccccc5o4)n3)c2C2CC2)CC1,-26%,/,/,/,/,-9%
Clc1ccc(-c2nc3cnccn3c2Nc2ccc3c(c2)OCO3)cc1,4%,22µM*,-24%,-29%,?,3%
O=[N+]([O-])c1ccc(C=C2c3ccccc3-c3ccccc32)cc1,-15%,/,/,/,/,-7%
Cc1cc(C)c2sc(N(CCCN(C)C)C(=O)c3ccc(S(=O)(=O)N(C)C4CCCCC4)cc3)nc2c1,14µM*,307%,8%,-28%,-12%,13µM*
O=C(CSc1nc2ccccc2c(=O)[nH]1)Nc1ccc([N+](=O)[O-])cc1,?,-24%,-11%,-8%,/,20µM*
COc1ccc(O)c(CN2CCC3(CCC(CNC(=O)c4ccco4)O3)CC2)c1 (stereo not drawn),-22%,/,/,/,/,-11%
Cc1ccc(C2(CCNCc3ccc(N(C)C)cc3)CCOC(C(C)C)C2)cc1 (stereo not drawn),-7%,63%,0%,10µM*,-13%,-21%
COc1ccc(OC)c(C2C(C(=O)Nc3ccc(F)cc3)=C(C)Nc3nc(CCCO)nn32)c1 (stereo not drawn),/,8.9µM*,-2%,12%,-3%,/
COc1ccc(-c2csc3ncnc(N4CCN(S(=O)(=O)c5ccc(C(C)=O)cc5)CC4)c23)cc1,?,32µM*,-1%,-5%,?,-27%
Cc1cccc(C(=O)N[C@H]2CC[C@@H](n3cc(C(=O)N4CCCC4)nn3)CC2)c1,-9%,/,/,/,/,3%
CCCCCCN1C[C@@H](O)[C@H](n2cc(C3CC3)nn2)C[C@@H]1c1ccccc1,i,/,/,17%,/,-28%
COc1cc2c(NC3CCN(C)CC3)nc(N3CCCN(C)CC3)nc2cc1OCCCCCCN(C)C,5µM*,/,/,/,/,7.1µM*
CCOc1ccc(C(=O)NC(=S)Nc2ncccc2C)cc1[N+](=O)[O-],-11%,-2%,26%,78%,-1%,-11%
COc1ccc(-c2nnc3n2N=C(C)CS3)cc1,/,-9%,-2%,0%,2%,/
Cc1ccc(OCCN2CCN(C)CC2)c([N+](=O)[O-])c1,-4%,-15%,-3%,25µM*,?,-5%
COc1ccc(C(=O)Nc2ncnc3nc[nH]c23)cc1,-9%,/,/,/,/,-14%
N#Cc1c(-c2ccco2)cc(-c2ccccc2)[nH]c1=O,/,-43%,1%,-7%,-7%,/
Cc1cc2ccc(Cl)nc2nc1C,-14%,/,/,/,/,-6%
CN(C)CC(C)(O)c1ccc2c(c1)CN(Cc1cnn(-c3ccccc3)c1)CCO2 (stereo not drawn),-13%,/,/,/,/,13%

# From PubChem BioAssay
